# The supplement of paper PMC6522484
# ± gives the standard deviation of the averaged measurements.
# Tests used:
# [1] = system: DLD1; assay: cell viability (CellTiter-Glo) relative to plate median (fraction of plate median); higher = more viable cells; conditions: 10 µM, treatment time 24 h
# Method in brief: (§1)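 Colorectal cancer cell lines stably transduced with lentiviral TCF/Wnt firefly luciferase reporters (7TFP or TCF4/Wnt) were seeded in 384-well plates. 24 h later they received kinase inhibitor library compounds at a final 10 µM for 24 h. Parallel plates were read for firefly luciferase or CellTiterGlo luminescence on a Tecan F500 reader. Each well's signal was normalised to the plate median (webcellHTS2, additive, no log transformation), and the mean of two independent replicates is reported.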
# [2] = system: HCT116; assay: as above; conditions: 10 µM; treatment time 24 h; reporter: TCF4/Wnt
# Method in brief: as §1
# [3] = system: SW480; assay: as above; conditions: 10 µM; treatment time 24 h; reporter: 7TFP
# Method in brief: as §1
# [4] = system: DLD1; assay: TCF/Wnt firefly luciferase reporter signal relative to plate median (fraction of plate median); higher = higher Wnt reporter signal; conditions: 10 µM, treatment time 24 h
# Method in brief: as §1
# [5] = system: HCT116; assay: as above; conditions: 10 µM; treatment time 24 h; reporter: TCF4/Wnt
# Method in brief: as §1
# [6] = system: SW480; assay: as above; conditions: 10 µM; treatment time 24 h; reporter: 7TFP
# Method in brief: as §1
# [7] = system: DLD1; assay: cell viability (CellTiter-Glo) relative to plate median (fraction of plate median); higher = more viable cells; conditions: 5 µM; treatment time 24 h; reporter: 7TFP
# Method in brief: as §1, with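 “received” for “received kinase inhibitor”, “5” for “10”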
# [8] = system: HCT116; assay: as above; conditions: 5 µM; treatment time 24 h; reporter: TCF4/Wnt
# Method in brief: as §1, with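 “received” for “received kinase inhibitor”, “5” for “10”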
# [9] = system: SW480; assay: as above; conditions: 5 µM; treatment time 24 h; reporter: 7TFP
# Method in brief: as §1, with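 “received” for “received kinase inhibitor”, “5” for “10”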
# [10] = system: DLD1; assay: TCF/Wnt firefly luciferase reporter signal relative to plate median (fraction of plate median); higher = higher Wnt reporter signal; conditions: 5 µM; treatment time 24 h; reporter: 7TFP
# Method in brief: as §1, with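 “received” for “received kinase inhibitor”, “5” for “10”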
# [11] = system: SW480; assay: as above; conditions: 5 µM; treatment time 24 h; reporter: 7TFP
# Method in brief: as §1, with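 “received” for “received kinase inhibitor”, “5” for “10”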
compound,measurement,setting,value
Cn1cc(C2=C(c3cn(C4CCN(Cc5ccccn5)CC4)c4ccccc34)C(=O)NC2=O)c2ccccc21,cell viability,[1]; reporter: 7TFP,0.854 ± 0.016
same,cell viability,[1]; reporter: TCF4/Wnt,0.931 ± 0.059
same,cell viability,[2],1.08 ± 0.071
same,cell viability,[3],0.931 ± 0.081
same,TCF/Wnt firefly luciferase reporter signal,[4]; reporter: 7TFP,1.98 ± 0.86
same,TCF/Wnt firefly luciferase reporter signal,[4]; reporter: TCF4/Wnt,1.38 ± 0.18
same,TCF/Wnt firefly luciferase reporter signal,[5],2.9 ± 0.54
same,TCF/Wnt firefly luciferase reporter signal,[6],1.45 ± 0.17
CC1=CC(=O)c2c(O)cccc2C1=O,cell viability,[7],0.0607 ± 0.019
same,cell viability,[8],0.229 ± 0.24
same,cell viability,[9],0.404 ± 0.51
same,TCF/Wnt firefly luciferase reporter signal,[10],0.0412 ± 0.032
same,TCF/Wnt firefly luciferase reporter signal,[11],0.157 ± 0.19
CC(C)=CCC[C@@H](C(=O)O)[C@H]1CC[C@@]2(C)C3=C(CC[C@]12C)[C@@]1(C)CC[C@H](O)C(C)(C)[C@@H]1CC3 [Trametenolic acid],cell viability,[7],0.995 ± 0.022
same,cell viability,[8],1.07 ± 0.071
same,cell viability,[9],1.02 ± 0.028
same,TCF/Wnt firefly luciferase reporter signal,[10],1.08 ± 0.085
same,TCF/Wnt firefly luciferase reporter signal,[11],1.12 ± 0.13
CN1C(=O)CCS(=O)(=O)C1c1ccc(Cl)cc1 (stereo unspecified),cell viability,[7],1.01 ± 0.033
same,cell viability,[8],1.02 ± 0.014
same,cell viability,[9],0.946 ± 0.15
same,TCF/Wnt firefly luciferase reporter signal,[10],0.984 ± 0.023
same,TCF/Wnt firefly luciferase reporter signal,[11],1.04 ± 0.093
O=C([O-])Cc1ccccc1.[Na+],cell viability,[7],0.97 ± 0.0057
same,cell viability,[8],0.906 ± 0.1
same,cell viability,[9],0.971 ± 0.021
same,TCF/Wnt firefly luciferase reporter signal,[10],0.923 ± 0.04
same,TCF/Wnt firefly luciferase reporter signal,[11],0.896 ± 0.0042
CCCCCCCCCCCCCCCC[n+]1ccccc1,cell viability,[7],0.885 ± 0.07
same,cell viability,[8],0.797 ± 0.13
same,cell viability,[9],0.95 ± 0.028
same,TCF/Wnt firefly luciferase reporter signal,[10],0.773 ± 0.062
same,TCF/Wnt firefly luciferase reporter signal,[11],0.661 ± 0.073
CCCC(C)C1(CC)C(=O)NC(=S)NC1=O (stereo unspecified),cell viability,[7],1.005 ± 0.0071
same,cell viability,[8],1.03 ± 0.11
same,cell viability,[9],1.02 ± 0.035
same,TCF/Wnt firefly luciferase reporter signal,[10],1.16 ± 0.15
same,TCF/Wnt firefly luciferase reporter signal,[11],0.974 ± 0.065
COc1ccc2c(c1OC)C(=O)O[C@@H]2[C@H]1c2cc3c(cc2CCN1C)OCO3,cell viability,[7],1.05 ± 0.042
same,cell viability,[8],1.1 ± 0.078
same,cell viability,[9],1.1 ± 0.035
same,TCF/Wnt firefly luciferase reporter signal,[10],1.18 ± 0.05
same,TCF/Wnt firefly luciferase reporter signal,[11],1.04 ± 0.097
CC(C)(C)c1cc(C=C(C#N)C#N)cc(Br)c1O,cell viability,[1]; reporter: 7TFP,0.79 ± 0.03
same,cell viability,[1]; reporter: TCF4/Wnt,0.804 ± 0.18
same,cell viability,[2],0.966 ± 0.16
same,cell viability,[3],0.91 ± 0.035
same,TCF/Wnt firefly luciferase reporter signal,[4]; reporter: 7TFP,1.2 ± 0.092
same,TCF/Wnt firefly luciferase reporter signal,[4]; reporter: TCF4/Wnt,1.07 ± 0.18
same,TCF/Wnt firefly luciferase reporter signal,[5],1.38 ± 0.25
same,TCF/Wnt firefly luciferase reporter signal,[6],1.3 ± 0.11
CCOP(=S)(OCC)Oc1ccc2c(C)c(Cl)c(=O)oc2c1,cell viability,[7],0.989 ± 0.044
same,cell viability,[8],0.983 ± 0.14
same,cell viability,[9],0.9335 ± 0.005
same,TCF/Wnt firefly luciferase reporter signal,[10],0.928 ± 0.04
same,TCF/Wnt firefly luciferase reporter signal,[11],0.89 ± 0.012
NC(=O)c1cc([N+](=O)[O-])cc([N+](=O)[O-])c1,cell viability,[7],1.01 ± 0.015
same,cell viability,[8],1.01 ± 0.093
same,cell viability,[9],0.98 ± 0.016
same,TCF/Wnt firefly luciferase reporter signal,[10],1.06 ± 0.05
same,TCF/Wnt firefly luciferase reporter signal,[11],0.923 ± 0.14
C/C=C/[C@H]1O[C@@](O)([C@@H](C)[C@H](O)[C@H](C)[C@H]2OC(=O)/C(OC)=C/C(C)=C/[C@@H](C)[C@@H](O)[C@@H](CC)[C@@H](O)[C@H](C)C/C(C)=C/C=C/[C@@H]2OC)C[C@@H](O[C@H]2C[C@@H](O)[C@H](OC(N)=O)[C@@H](C)O2)[C@@H]1C [Concanamycin A],cell viability,[7],0.886 ± 0.095
same,cell viability,[8],0.998 ± 0.059
same,cell viability,[9],1.04 ± 0.035
same,TCF/Wnt firefly luciferase reporter signal,[10],0.806 ± 0.2
same,TCF/Wnt firefly luciferase reporter signal,[11],0.9 ± 0.12
CSc1nc(NC(C)C)nc(NC(C)C)n1,cell viability,[7],0.9725 ± 0.0035
same,cell viability,[8],0.92 ± 0.11
same,cell viability,[9],1 ± 0.014
same,TCF/Wnt firefly luciferase reporter signal,[10],1.06
same,TCF/Wnt firefly luciferase reporter signal,[11],1.07 ± 0.014
